Experimental data as given in PubChem BioAssay (Tox21).
Records with an inconclusive call do not appear. Active and inactive are the calls of the source. Unless noted, the call rests on the fitted dose curve; in most records, active means well fitted curve in the direction sought with a large enough effect in the repeat runs; inconclusive means weak or mixed curves; inactive means no such curve, though single readings can be large; an effect the other way counts as inactive or inconclusive.

Experiments:
[1] = qHTS assay to identify small molecule antagonists of the vitamin D receptor (VDR) signaling pathway - cell viability counter screen (AID 743225); further: nearly all actives have a fitted effect of over 50% in size
Summary of the method: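 Compounds were pinned onto VDR-bla HEK 293T cells together with 1-alpha,25-dihydroxyvitamin D3 at 3 nM final. After 16 h at 37C and 5% CO2 plus the reporter readout, cell viability was measured by CellTiter-Glo luminescence (30 min, room temperature).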

[2] = qHTS assay to identify small molecule agonists of the NFkB signaling pathway (AID 1159509; active means well fitted curve in the direction sought with a large enough effect in the signal ratio in the repeat runs, not every such curve was filed as active; the % refers to the signal ratio; further: series mostly up to about 61 µM)
Summary of the method: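 Beta-lactamase reporter assay run in quantitative high-throughput format on an NF-kB-responsive ME-180 line, with 5 hr compound treatment and a FRET-based blue/green fluorescence readout.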

[3] = qHTS assay to identify small molecule agonists of the NFkB signaling pathway - cell viability counter screen (AID 1159515; calls by dose curve; further: series mostly up to about 61 µM; nearly all actives have a fitted effect of over 55% in size)
Summary of the method: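 Cells are seeded (2,000 NFkB-bla ME-180 per well), rested overnight, and dosed with DMSO-dissolved compounds for 5 hr at 37 C. Viability is then read by CellTiter-Glo luminescence after 30 min at room temperature.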

[4] = qHTS assay to identify small molecule agonists of the endoplasmic reticulum stress response signaling pathway (AID 1159516; active means well fitted activation curve with a large enough effect in the signal ratio in the repeat runs, not every such curve was filed as active; the % refers to the signal ratio)
Summary of the method: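 Cells are seeded at 1,500 per well and incubated overnight. Compounds in DMSO are added for 5 hr at 37 C, then beta-lactamase FRET substrate for 2 hr at room temperature, and fluorescence at 460 and 530 nm is measured.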

[5] = qHTS assay to identify small molecule agonists of the endoplasmic reticulum stress response signaling pathway - cell viability counter screen (AID 1159517; calls by dose curve;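 further: HeLa cells carrying an ER stress response element beta-lactamase reporter; series mostly up to about 61 µM; nearly all actives have a fitted effect of over 50% in size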)
Summary of the method: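 Cytotoxicity of test compounds toward ESRE-bla HeLa cells was assessed after 5 hr exposure. The luminescent CellTiter-Glo signal was measured 30 min after reagent addition.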

[6] = qHTS assay to identify small molecule antagonists of the retinoid-related orphan receptor gamma (ROR-gamma) signaling pathway - cell viability counter screen (AID 1159520); further: nearly all actives have a fitted effect of over 50% in size
Summary of the method: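 Tet-on ROR gamma CHO cells (1,000/well) were plated 4 hr, given compounds in DMSO for 2 hr at 37 C, then induced with 1 uM final doxycycline for 16 hr. Viability was read as ATP by CellTiter-Glo luminescence after 30 min.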

[7] = biological target: Nuclear receptor ROR-gamma (Homo sapiens) (UniProt P51449); experiment: qHTS assay to identify small molecule antagonists of the retinoid-related orphan receptor gamma (ROR-gamma) signaling pathway (AID 1159521;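 further: CHO cells with doxycycline inducible ROR-gamma driving an RORE luciferase reporter; top concentration of the series differs between compounds; nearly all actives have a fitted effect of over 50% in size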)
Summary of the method: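 Test compounds were applied to Tet-on RORγ CHO cells 2 h ahead of doxycycline hyclate (1 uM final). Luciferase reporter activity was quantified by luminescence after 16 h at 37 C and 5% CO2.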

[8] = qHTS assay to identify small molecule agonists of the AP-1 signaling pathway - cell viability counter screen (AID 1159525; calls by dose curve; further: nearly all actives have a fitted effect of over 55% in size)
Summary of the method: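 Each titration point was normalised to DMSO and tetra n-octyl ammonium bromide controls. The read was Cell Titer Glo luminescence after 30 min at RT, following 5 h compound exposure of ME-180 AP-1-bla cells at 37 °C.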

[9] = qHTS assay to identify small molecule agonists of the AP-1 signaling pathway (AID 1159526; calls by dose curve)
[10] = biological target: Retinoic acid receptor RXR-alpha (Homo sapiens) (UniProt P19793); experiment: qHTS assay to identify small molecule agonists of the RXR signaling pathway (AID 1159527; calls by dose curve; further: nearly all actives have a fitted effect of over 35% in size)
Sequence of Retinoic acid receptor RXR-alpha (Homo sapiens) (P19793 whole entry, looked up): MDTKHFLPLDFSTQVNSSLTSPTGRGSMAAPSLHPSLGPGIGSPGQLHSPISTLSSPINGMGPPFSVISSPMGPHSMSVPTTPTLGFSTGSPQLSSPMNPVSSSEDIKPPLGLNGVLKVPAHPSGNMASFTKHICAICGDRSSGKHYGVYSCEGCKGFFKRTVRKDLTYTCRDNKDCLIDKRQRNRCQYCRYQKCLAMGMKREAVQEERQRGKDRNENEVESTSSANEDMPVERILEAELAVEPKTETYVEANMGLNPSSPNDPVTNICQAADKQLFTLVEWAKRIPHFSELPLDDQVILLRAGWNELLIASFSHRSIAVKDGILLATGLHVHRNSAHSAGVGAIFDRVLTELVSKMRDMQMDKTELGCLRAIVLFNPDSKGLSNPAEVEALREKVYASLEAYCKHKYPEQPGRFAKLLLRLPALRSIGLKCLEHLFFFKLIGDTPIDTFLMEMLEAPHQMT
Summary of the method: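 Using 9-cis retinoic acid as the reference agonist, chemicals were tested in HEK 293T cells […] for 16 hr; substrate loading lasted 2 hr at room temperature.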

[11] = qHTS assay to identify small molecule agonists of the RXR signaling pathway - cell viability counter screen (AID 1159529)
Summary of the method: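 Compounds dissolved in DMSO were pinned onto HEK 293T cells carrying a beta-lactamase reporter under RXR-alpha control and incubated 16 hr. Cytotoxicity was then quantified by CellTiter-Glo luminescence.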

[12] = qHTS assay to identify small molecule antagonists of the retinoid acid receptor (RAR) signaling pathway - cell viability counter screen (AID 1159551); further: nearly all actives have a fitted effect of over 35% in size
Summary of the method: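 Cells (C3RL4) are plated, incubated overnight, dosed with compound in DMSO, then given retinol at 1 uM final. After 6 h at 37 C, CellTiter-Glo is added and luminescence read following 30 min at room temperature.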

[13] = qHTS assay to identify small molecule antagonists of the retinoic acid receptor (RAR) signaling pathway (AID 1159552; further: nearly all actives have a fitted effect of over 50% in size)
Summary of the method: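 Test chemicals and DMSO controls were pin-transferred onto C3RL4 cells a day after seeding; retinol (1 uM final) followed at once. Luminescent reporter output was quantified after 6 hr of co-incubation and 30 min with detection reagent.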

[14] = qHTS assay to identify small molecule agonists of the retinoic acid receptor (RAR) signaling pathway (AID 1159553)
Summary of the method: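 Seed C3RL4 reporter cells at 1,000 per well and incubate overnight at 37 C. Add compounds in DMSO, incubate 6 hr. Add luciferase reagent, wait 30 min at room temperature, read luminescence.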

[15] = qHTS assay to identify small molecule antagonists of the estrogen related receptor (ERR) signaling pathway - cell viability counter screen (AID 1224818); further: series mostly up to about 46 µM
Summary of the method: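 ERR cells, 2,000/well; 6 h settle at 37 C/5% CO2; compound pin transfer (DMSO); 17.5 h at 37 C; CellTiter-Fluor, 30 min, fluorescence read.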

[16] = qHTS assay to identify small molecule antagonists of the estrogen related receptor (ERR) signaling pathway (AID 1224819)
Summary of the method: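 qHTS in ERR cells, 2,000/well, 1536 format. Cpd (DMSO) added after 6 h settle, 18 h 37 C. One-Glo luminescence, 30 min RT.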

[17] = qHTS assay to identify small molecule agonists of the estrogen related receptor (ERR) signaling pathway (AID 1224820)
Summary of the method: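 Following a 6 h settling period, 2,000 ERR cells per well receive DMSO-dissolved compounds by pin tool and incubate 18 h at 37 C; agonist activity is scored from One-Glo luminescence read 30 min post-addition.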

[18] = test system: estrogen-related receptor alpha (ERRalpha) with PGC-1alpha coactivator, human; experiment: qHTS assay to identify small molecule antagonists of the estrogen related receptor signaling pathway with the pleiotropic PPARgamma coactivator (PGC) (AID 1224821; calls by dose curve)
Summary of the method: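 Screening used NTP's PGC/ERR cells, dosed via pin tool with compound in DMSO alongside positive and negative controls. After 18 h at 37 C, One-Glo reagent sat 30 min at room temperature before luminescence detection.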

[19] = qHTS assay to identify small molecule antagonists of the estrogen related receptor signaling pathway with the pleiotropic PPARgamma coactivator (PGC) cell viability counter screen (AID 1224822;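 further: series mostly up to about 46 µM; viability read after 17.5 h compound exposure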)
Summary of the method: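 Multiplexed viability counter screen run in PGC/ERR cells treated with compounds for 17.5 h at 37 C; live-cell protease signal measured by CellTiter-Fluor fluorescence.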

[20] = qHTS assay to identify small molecule agonists of the estrogen related receptor signaling pathway with the pleiotropic PPARgamma coactivator (PGC) (AID 1224823)
Summary of the method: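 In this quantitative high-throughput screen, an 18 h, 37 C treatment of PGC/ERR cells with compounds in DMSO preceded a One-Glo luminescence read taken after 30 min at room temperature.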

Measured: Potency

CCCCCCCC(=O)Cl
not listed: [15] | [16] | [17] | [18] | [19] | [20]
inactive: all other assays above

O=[N+]([O-])CCO
not listed: [1] | [13] | [15] | [16] | [17] | [18] | [19] | [20]
inactive: all other assays above

CCN1CCCC1CNC(=O)C(O)(c1ccccc1)c1ccccc1 (centres undefined)
not listed: [15] | [16] | [17] | [18] | [19] | [20]
inactive: all other assays above

O=P(O)(O)CN(CP(=O)(O)O)CP(=O)(O)O
not listed: [15] | [16] | [17] | [18] | [19] | [20]
inactive: all other assays above

ClCOCCl
not listed: [15] | [16] | [17] | [18] | [19] | [20]
inactive: all other assays above

Cc1ccc2cc(C)ccc2c1
not listed: [15] | [16] | [17] | [18] | [19] | [20]
inactive: all other assays above

CCCCCCCCBr
not listed: [12] | [15] | [16] | [17] | [18] | [19] | [20]
inactive: all other assays above

CCN(CC)C1CCCCC1
not listed: [15] | [16] | [17] | [18] | [19] | [20]
inactive: all other assays above

Cl/C=C/CCl
not listed: [15] | [16] | [17] | [18] | [19] | [20]
inactive: all other assays above

Cn1c(N)nc2c3cccnc3ccc21
not listed: [14] | [15] | [16] | [17] | [18] | [19] | [20]
inactive: all other assays above

CCOC(=O)C(SP(=S)(OC)OC)c1ccccc1 (centres undefined)
not listed: [14] | [15] | [16] | [17] | [18] | [19] | [20]
inactive: all other assays above

CC[C@@H](CO)NC(=O)[C@@H]1C=C2c3cccc4c3c(cn4C)C[C@H]2N(C)C1
inactive: all assays above

C=CCc1cc(OC)c2c(c1)OCO2
not listed: [15] | [16] | [17] | [18] | [19] | [20]
inactive: all other assays above

C/C(=N\NC(=O)Nc1cc(F)cc(F)c1)c1ncccc1C(=O)O
not listed: [13] | [14] | [15] | [16] | [17] | [18] | [19] | [20]
inactive: all other assays above

CC(Cc1ccccc1)NCCCCl (centres undefined)
not listed: [15] | [16] | [17] | [18] | [19] | [20]
inactive: all other assays above

CCOC1Oc2ccc(OS(C)(=O)=O)cc2C1(C)C (centres undefined)
not listed: [14] | [15] | [16] | [17] | [18] | [19] | [20]
inactive: all other assays above

CC(C)(C1CCC(O)CC1)C1CCC(O)CC1 (centres undefined)
not listed: [12] | [15] | [16] | [17] | [18] | [19] | [20]
inactive: all other assays above

O=C(NC(O)C(Cl)(Cl)Cl)NC(O)C(Cl)(Cl)Cl (centres undefined)
not listed: [12] | [15] | [16] | [17] | [18] | [19] | [20]
inactive: all other assays above

OCC(Cl)CCl (centres undefined)
not listed: [10] | [15] | [16] | [17] | [18] | [19] | [20]
inactive: all other assays above

CCOC(=O)N(C)N=O
not listed: [12] | [15] | [16] | [17] | [18] | [19] | [20]
inactive: all other assays above
